Data: PubChem BioAssay (NCI)
Where “and” joins values, the source holds several entries; their conditions need not be identical. Equal entries are not always repeated. The panel holds about 83,000 compounds, 20% with a hit somewhere; the sample as a whole holds those more often.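 Plates (96-well) were seeded with cells, treated with compound at one concentration, and incubated for 48 hours before percent growth was determined.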 Calls of active or inactive are those of the source.

Each molecule was assayed on T-47D breast (assay: NCI-60 one-dose screen, 48 h (100 = growth as untreated, 0 = no growth, -100 = all killed)). Conditions: 10 µM unless noted.
Experimental: Growth inhibition of the T-47D human tumor cell line is measured as a screen for anti-cancer activity. Cells are grown in 96 well plates and exposed to the test compound for 48 hours. Compounds are tested at a single concentration, which is 10^-5 M for most compounds. The reported endpoint is percent growth (GI% or GIPRCNT), where numbers from 0 - 100% represent growth inhibition, and numbers from -100% - 0 represent cell death. For example, a value of 40 represents 60% growth inhibition. A value of 0 means no net growth occurred over the course of the experiment. A value of -40 indicates 40% of cells at the beginning of the experiment died by the end of the experiment. A value of -100 means all cells are dead at the end of the experiment.
NCI-60 Human Tumor Cell Lines Screen was performed using the standard one-dose NCI protocol, which is described in more detail at https://dtp.cancer.gov/discovery_development/nci-60/default.htm.
Compounds with GIPRCNT values below 10 were considered active. Activity score was based on GIPRCNT using the following formula: […]
Score is 0 for GIPRCNT values of 100 or above, 50 for GIPRCNT values of 0, and 100 for GIPRCNT values of -100.

SMILES	growth
Nc1ccc2c(O)cc(S(=O)(=O)O)cc2c1	85.5% (inactive) and 101% (inactive)
Cn1cnc([N+](=O)[O-])c1Sc1ncn[nH]1	94.2% (inactive)
CCCCCCCCCCCCCCCc1ccc(N)c(OC2OC(CO)C(O)C(O)C2O)c1 (stereo not given)	104% (inactive)
O=C1OC(c2ccccc2)=N/C1=C\c1ccccc1	96.4% (inactive)
O=C1c2c(O)ccc(O)c2C(=O)c2c(NCCNCCO)ccc(NCCNCCO)c21	-24% (active) and -46.9% (active)
OC1COC(OCc2ccccc2)C(O)C1O (stereo not given)	89% (inactive)
CCc1cc(C)cc(O)c1	102% (inactive)
CCCCOC(=O)/C=C\C(=O)NC(N)=O	60.4% (inactive)
CCOC(=O)c1c(C)cc(=O)oc1C	102% (inactive)
CC[C@H](CC[C@@H](C)[C@H]1CC[C@H]2[C@@H]3CC=C4C[C@@H](O)CC[C@]4(C)[C@H]3CC[C@]12C)C(C)C	97.2% (inactive) and 105% (inactive)
Nc1ncnc2c1ncn2C1OC(COP(=O)(O)O)C(O)C1O (stereo not given)	123% (inactive)
CC(=O)NCC(=O)c1ccc([N+](=O)[O-])cc1	86.3% (inactive)
NC(Cc1c[nH]c2ccccc12)C(=O)O (stereo not given)	110% (inactive)
CC(C)(O)C(=O)O	100% (inactive)
COc1cc(C(O)C2C(=O)OCC2C2(c3ccc4c(c3)OCO4)SCCCS2)cc(OC)c1OC (stereo not given)	107% (inactive)
O=C(/C=C/c1ccccc1)c1ccccc1	64.6% (inactive)
OCC1OC(O)C(O)C(O)C1O (stereo not given)	102% (inactive)
CC1CCC2(C(=O)O)CCC3(C)C(=CCC4C5(C)CCC(O)C(C)(C)C5CCC43C)C2C1C (stereo not given)	49% (inactive) and 77.2% (inactive)
O=C(O)/C=C\C(=O)Nc1cccc2ccccc12	120% (inactive) and 107% (inactive)
CC1(C)COC(=S)N1	99.9% (inactive)

SMILES	growth
CC1=C/C(O)CC(=O)Cc2nc(co2)C(=O)N2CCC=C2C(=O)OC(C(C)C)C(C)/C=C\C(=O)NC/C=C\1 (stereo not given)	89.4% (inactive)
COc1ccc2cc1Oc1ccc(cc1)C[C@H]1c3cc(c(OC)cc3CCN1C)Oc1c(OC)c(OC)cc3c1[C@H](C2)N(C)CC3	93.1% (inactive)
Oc1ccc(Cc2ccccc2Cl)c(O)c1	83.9% (inactive)
O=C(O)CCCl	110% (inactive)
CCCCCCCCCCCCCCCCC(C(=O)O)C(O)(CC(=O)O)C(=O)O (stereo not given)	98.2% (inactive) and 4.81% (active)
Cc1ccc(S(=O)(=O)c2ccccc2)cc1	49.7% (inactive)
O=[N+]([O-])c1cccc(SSc2cccc([N+](=O)[O-])c2)c1	76.9% (inactive)
O=C1CSC2=NCCN12	111% (inactive)
OCCN1CCCCCCC1	95.6% (inactive)
CC(C)NC(=O)N/C=C(\C#N)C(N)=O	101% (inactive)
c1ccc(CNCCNCc2ccccc2)cc1	103% (inactive)
COc1ccc(N/C=C/C2=[N+](C)c3ccccc3C2(C)C)c(OC)c1	89.5% (inactive)
CCCCNc1ccc(Nc2ccccc2)cc1	34% (inactive)
CCCCOc1ccc(Nc2cc(Cl)ccc2C(=O)O)cn1	92.6% (inactive) and 92.3% (inactive)
C/C(=C\c1ccccc1)c1ccccn1	94.7% (inactive)
CC1CCC2(OC1)OC1CC3C4CC=C5CC(O)CCC5(C)C4CCC3(C)C1C2C (stereo not given)	106% (inactive)
O=c1n(CC2CO2)c(=O)n(CC2CO2)c(=O)n1CC1CO1 (stereo not given)	53.5% (inactive)
O=C1C=C(Nc2ccccc2)c2ccccc2C1=O	77.2% (inactive) and 102% (inactive)
O=C(Cc1ccccc1)c1ccc(O)c(Cl)c1	43.9% (inactive)
Cc1cc2ccccc2cn1	104% (inactive) and 107% (inactive)
